# About 13,000 (27%) of roughly 48,000 compounds showed an effect of 50% or more. Some of the results follow.
# System: Wolbachia pipientis
# Experiment: Anti-Wolbachia Cell-Based Screen
# Type: functional
# Design: scale not given: in the data most compounds retested in dose-response had high values
# Conditions: 5 µM
row,SMILES,Percent Effect [%]
1,Cc1nc(C(=O)N2CCCC2c2c(C)nn(C)c2C)ccc1C#N (stereo unspecified),-5.29
2,CCC(=O)N1CCC2(CC1)C(c1cccnc1)CC(=O)N2CCOC.O=C(O)C(F)(F)F (stereo unspecified),110.5
3,Cc1ccc(C(=O)N2CCC(n3cc(CN)nn3)CC2)cc1F,8.756
4,CN(C)C(=O)CCS(=O)(=O)Cc1cc(Cl)c2c(c1)OCO2,106.6
5,CCCn1nccc1S(=O)(=O)N1CCC2(CCCN(C(C)C)C2=O)C1 (stereo unspecified),7.399
6,O=C(Cc1ccccc1)NC[C@H]1Cn2ccnc2CO1,-7.774
7,O=C(NCCC1=CCCCC1)c1cc(-c2ccc(O)cc2)n[nH]1,12.27
8,CCOc1ccc2cc(C(=O)N3CCn4c(CC)nnc4C3)[nH]c2c1,104.5
9,Cc1nccc(C2CN(C(=O)c3cncnc3)C2)n1,123.7
10,COCCNC(=O)[C@H]1CC[C@@H]2[C@@H](CCN2S(C)(=O)=O)O1,-5.573
11,COc1cccc(S(=O)(=O)Cc2cc(C)on2)c1,-2.252
12,O=C(NCC1CCCCO1)c1cc(Cn2cnc3ccccc32)[nH]n1 (stereo unspecified),-5.339
13,CC(C)(CNC(=O)C1CCCN1S(C)(=O)=O)N1CCOCC1 (stereo unspecified),0.9982
14,Cn1cc(C2CCCN2Cc2csc(C(C)(C)C)n2)cn1 (stereo unspecified),3.745
15,CCn1ccnc1C1CCN(Cc2cccc(C)n2)CC1,-3.832
16,CN(C)c1ncc(-c2cccc(C(N)=O)c2)c(C2CNCCO2)n1.Cl (stereo unspecified),103.6
17,CN1CCC(NCC(O)c2cccc(OCc3ccccc3)c2)CC1 (stereo unspecified),116.6
18,N#Cc1ccnc(N2CCN(CC(O)c3ccc(F)cc3)CC2)c1 (stereo unspecified),-11.77
19,CC(C)n1cnc2ccc(NC(=O)CCCn3cccn3)cc2c1=O,106
20,N#CCCN1CCC(=Cc2ccccc2)CC1,4.186
21,CCNC(=O)CN1CCCN(C(=O)C2CCCc3[nH]ncc32)CC1 (stereo unspecified),2.738
22,CC(=O)N1CCCC(C(=O)N2CCN(c3cnn(C)c(=O)c3)CC2)C1 (stereo unspecified),-1.408

row,SMILES,Percent Effect [%]
1,CC(=O)N1CCC(Cc2cccc(-c3c(C)noc3C)n2)C1 (stereo unspecified),135.5
2,C[C@@H]1CN(C(=O)Cc2ccsc2)C[C@]12CCN(CCN(C)C)C2=O,171.4
3,CN1CCC(Cc2nc(-c3ccnn3C)n(Cc3ccccc3)n2)CC1,-2.907
4,Cc1c(C(=O)NS(=O)(=O)c2ccsc2)cnn1CC(C)C,9.8
5,Cc1ncc(-c2ccnc(NCCc3ccc(F)cc3)n2)c(=O)[nH]1,69.11
6,Cc1nc([C@@H]2C[C@@H]3CCN(C(=O)c4occc4C)C[C@H]3O2)no1,-8.664
7,Cl.O=C(NCCn1nc(C2CCNC2)c2cccnc21)c1ccccc1 (stereo unspecified),112
8,Cc1ccc(N2CCC3(CCN(Cc4csc(C)n4)CC3)CC2)nn1,-10.89
9,CC(C)N1C(=O)C[C@H]2[C@@H]1CCN2C(=O)c1ccco1,-5.125
10,O=C(O)C(F)(F)F.O=C(O)C(F)(F)F.O=C(O)C(F)(F)F.c1cncc(CN2CCCC3(COCCN(c4cnccn4)C3)C2)c1 (stereo unspecified),-4.353
11,CC(=O)c1cccc(NC(=O)CN2CCCCC2C(=O)N2CCCC2)c1 (stereo unspecified),-9.292
12,COc1ccc(CN2CCO[C@H]3CN(C(C)=O)CC[C@H]3C2=O)cc1,-1.641
13,CN(Cc1nnc2n1CCC2)S(=O)(=O)c1cc(Br)ccc1Br,5.695
14,O=C(O)CC(O)(CC(=O)O)C(=O)O.c1cncc(-c2nccc(CN3CCCC3)n2)c1,-12.77
15,O=C(c1ccc(Cl)o1)N1CCCN(Cc2cscn2)CC1,4.253
16,N#CC1COCCN1S(=O)(=O)c1ccc2c(c1)CCC2 (stereo unspecified),4.042
17,CNC(=O)c1cc2c(nc1NCC(C)C)CCN(CCOC)CC2.O=C(O)C(F)(F)F.O=C(O)C(F)(F)F,1.626
18,O=S(=O)(Nc1cnc(N2CCOCC2)nc1)c1ccc(Cl)cc1,-1.506
19,CC1(C)[C@H](Cc2cc(CN3CCCCC3)on2)C[C@@H]1NS(C)(=O)=O,-2.638
20,CNC(=O)[C@@H]1[C@@H](c2ccccc2)CN2CCN(Cc3ccco3)C[C@H]12,101.4
21,C=C(C)CN1CCC(NC(=O)NCCc2ccc(N(C)C)cc2)CC1,-10.94
22,COc1ccc(CC(C)(O)CNC(=O)Cc2cccs2)cc1 (stereo unspecified),5.181

row,SMILES,Percent Effect [%]
1,CCc1cnc(N)nc1NCCC(=O)NC1CCCCC1,31.74
2,CC(C)C(=O)N1CC[C@@H]2CN(Cc3ccncc3)S(=O)(=O)[C@@H]2CC1,-1.309
3,COc1ccc(CNCc2cn(C)nc2C)cc1,122.7
4,CN(Cc1ccco1)C1CCC12CCN(C(=O)C1CCOCC1)CC2.O=C(O)C(F)(F)F (stereo unspecified),-16.55
5,COc1ccc(CCc2nnc(NC(=O)C3CC34CCC4)s2)cc1OC (stereo unspecified),134.8
6,COc1cc(N2CCCC(c3nccn3CCN(C)C)C2)nc(N)n1 (stereo unspecified),-7.598
7,O=C(Cc1ccsc1)N1CCC(O)(CN2CCc3ccccc3C2)C1 (stereo unspecified),104.8
8,CN(CCCc1cnn(C)c1)C(=O)Nc1cccc2[nH]nnc12,-5.738
9,CC(C)c1nc(C2CCCN2C(=O)c2cnc[nH]2)no1 (stereo unspecified),-3.664
10,CN(C)C(=O)[C@@H]1C[C@@H]2CCN(C3CCOCC3)C[C@@H]2O1,104.3
11,CC(CN1CCC2(CC1)c1nc[nH]c1CCN2S(C)(=O)=O)C(F)(F)F (stereo unspecified),-8.098
12,CCc1nc(C2CCCN2CC(=O)Nc2cc(C)no2)no1 (stereo unspecified),85.76
13,O=C(CNCC1CCCN1c1cccnn1)NCCc1cccs1 (stereo unspecified),4.052
14,CCc1cc(N2CCC(NCCSc3nnnn3C)CC2)nc(C)n1,4.673
15,N#Cc1cccc(N2CC3(CCN(C(=O)c4cccnc4)C3)CC2=O)c1.O=C(O)C(F)(F)F (stereo unspecified),6.163
16,COC1COC2(CCN(c3ccc(C#N)cc3)CC2)C1.O=C(O)C(F)(F)F (stereo unspecified),-8.699
17,COCCN1CCC2(CC1)CN(C(=O)C1CC1)c1ccc(F)cc12.O=C(O)C(F)(F)F,-7.452
18,Cc1nn(C)c(C)c1C1CCCN1CC(=O)Nc1ccncc1 (stereo unspecified),1.396
19,CC(C)=CCC1(CO)CCCN(S(C)(=O)=O)C1 (stereo unspecified),-9.202
20,CN1C(=O)C(C)(C)COc2cc(NS(=O)(=O)Cc3ccccc3)ccc21,11.42
21,CC(=O)c1c(F)cccc1N1CCC(C(N)=O)CC1,16.85
22,CCC(O)CNC(=O)C1(N(C)Cc2ccccc2)Cc2ccccc2C1 (stereo unspecified),-9.431

# From ChEMBL document CHEMBL3988442, “University of Dundee, Small-Polar-MMV Screening Library” (2021)
